# Measurements: PubChem BioAssay (NCI)
# This is part of a sample that, as a whole, favours compounds with a hit. Of some 83,000 tested, about 20% had one in any assay.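 Compound tested at a single concentration for 48 hours in 96-well plates; a percent growth value below 10 was scored as active.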 Values without a mark were called inactive. Calls of active or inactive are those of the source.
# Tested on: HL-60(TB) leukemia
# Assay: NCI-60 one-dose screen, 48 h (100 = growth as untreated, 0 = no growth, -100 = all killed)
# Details: 10 µM unless noted
row,Structure (SMILES),growth
1,CSc1ccc2c(c1)N(C(=O)/C(C#N)=C/c1c[nH]c3ccccc13)c1ccccc1S2,12.8%
2,Clc1ccc(CSc2nnc(-c3ccc(Cl)cc3)n2-c2ccccc2)cc1,90.9%
3,O=C(/C=C1\C=CN(CCCCCCF)c2ccccc21)n1ccc2ccccc21,109%
4,Nc1cc(-c2c[nH]c3ccc(F)cc23)nc2cc(-c3c[nH]c4ccc(F)cc34)nn12,-37.6% (active)
5,NCCNC(=O)c1cccc(COc2ccccc2NC(=O)c2cc(Br)c(Br)[nH]2)c1,69.5%
6,Cc1ccsc1[C@H]1c2[nH]c3ccccc3c2C[C@H]2C(=O)N(CCCCCCC(=O)NO)CC(=O)N12,104%
7,CN(C)CCCNc1c2ccc(Cl)cc2nc2c1oc1ccc(Cl)cc12,-53.9% (active)
8,CN(c1ccc(F)cc1)S(=O)(=O)c1ccc(-c2cnc(C3CC3)o2)cc1,-15.8% (active)
9,C=C(C)[C@@H]1CC[C@]2(COC)CC[C@]3(C)[C@H](CC[C@@H]4[C@@]5(C)CCCNC(C)(C)[C@@H]5CC[C@]43C)[C@@H]12,-69.2% (active)
10,COc1ccc(-c2c(C(N)=O)c(N)n(Cc3nc4ccccc4[nH]3)c(=O)c2C#N)c(OC)c1,106%
11,C#C[C@]1(O)CC[C@H]2[C@@H]3CC=C4c5sc(-c6ccc(C)cc6)nc5CC[C@]4(C)[C@H]3CC[C@@]21C,-2.49% (active)
12,COc1ccc(NC2=C(Cl)C(=O)c3nc(C)ccc3C2=O)cc1OC,9.95% (active)
13,CCN1CCN(c2ccc(NC(=O)Nc3ccc4c(ccn4-c4ccnc(C(=O)NC)c4)c3)cc2C(F)(F)F)CC1,96.6%
14,CCOc1ccc(NC2=C(Cl)C(=O)c3nc(C)ccc3C2=O)cc1,-46.4% (active)
15,O=C1[C@H]2Cc3c([nH]c4ccccc34)[C@@H](c3ccc(Cl)cc3)N2C(=O)CN1C1CCN(Cc2ccccc2)CC1,12.9%
16,COc1ccc(COc2ccc(/C=C3/C(=O)Nc4cc(Cl)ccc43)cc2)cc1,119%
17,[Cl][Ru].c1ccc(-c2cc(-c3ccccn3)nc(-c3ccccn3)c2)cc1.c1ccc(-c2ccnc3c2ccc2c(-c4ccccc4)ccnc23)cc1,-29.2% (active)
18,NC(N)=Nc1ccc(Oc2cccc(Nc3cccc(C(F)(F)F)c3)c2)cn1,-64.4% (active)
19,N/C(=N\c1nc2c(Cl)cc(Cl)cc2s1)C(Cl)(Cl)Cl,4.49% (active)
20,O=S(=O)(Nc1cc(Cl)c(F)c(Cl)c1)c1ccc(-c2cnc(C3CC3)o2)cc1,14.1%

row,Structure (SMILES),growth
1,NS(=O)(=O)c1ccc(Nc2nc(N/N=C/CCc3ccccc3)nc(Nc3ccccc3)n2)cc1,107%
2,COC(=O)C(Cc1ccccc1)NS(=O)(=O)/N=C1\NC(=O)NC1=C(Cl)Cl (stereo not given),96.1%
3,Cc1cc(NS(=O)(=O)c2ccc(-c3cnc(C4CC4)o3)cc2)ccc1I,1.38% (active)
4,O=C(NCCN1CCCC1)c1ccc(-c2nc3ccc4[nH]ncc4c3c3c2CCCC3)cc1,-49.8% (active)
5,O=C(NNc1nc2cc(F)c(F)cc2n2c(CN3CC4CNCC4C3)ccc12)c1ncccn1 (stereo not given),-30.7% (active)
6,O=C(NNc1nc2cc(F)c(F)cc2n2c(CN3CC4CNCC4C3)ccc12)c1cnccn1 (stereo not given),-1.93% (active)
7,COc1ccc(-c2cc(-c3ccc(N(C)C)cc3)n3c(n2)nc2ccccc23)cc1,18.4%
8,CN1C(=S)N(C)C2C1NN=C1SC(c3ccccc3)=CC(=O)N12 (stereo not given),80.7%
9,CN1CCc2c(sc3ncnc(N/N=C/c4ccc(Cl)c(Cl)c4)c23)C1,-58.2% (active)
10,Cc1nn(-c2ccccc2)c2ncnc(N/N=C/c3cccc(O)c3)c12,35.3%
11,Cn1nc(Nc2ccccc2)c(C(=O)NN)c1N,105%
12,O=C(Nc1cccc(C(F)(F)F)c1)N1CCN(c2cc(-c3cn(-c4ccccc4)nc3-c3cccc(O)c3)ccn2)CC1,20.9%
13,Cc1cc(C(NC(=O)CCCCCNc2cccc3c2C(=O)N(C2CCC(=O)NC2=O)C3=O)c2ccc3c(c2)OC(F)(F)O3)c(O)c2ncccc12 (stereo not given),19.7%
14,O=C(Nc1ccc(-c2nc(-c3cccc(O)c3)c(-c3ccnc(Br)c3)[nH]2)cc1)c1ccccc1,-53.1% (active)
15,COc1c(N2CC3CCCNC3C2)c(F)cc2c(=O)c(C(=O)N/N=C/c3c[nH]c4ccccc34)cn(C3CC3)c12 (stereo not given),94.4%
16,CC/C(=C(/c1ccc(Cl)cc1)c1ccc(OCCN)cc1)c1ccccc1,43.4%
17,COc1ccc2c(c1)c(CC(=O)[Se]CC#N)c(C)n2C(=O)c1ccc(Cl)cc1,-14% (active)
18,CN(C)CCCOc1ccc(C(=C(c2ccccc2)C2CCCC2)c2ccc(OCCCN(C)C)cc2)cc1,-57.1% (active)
19,O=C(/C=C/c1cccc(F)c1)c1cccc(OCCCOc2cccc(C(=O)/C=C/c3cccc(F)c3)c2)c1,68.3%
20,CN(C)CCNc1ccc2ncc(C#Cc3cncc(C(=O)Nc4ccc(CN5CCN(C)CC5)c(C(F)(F)F)c4)c3)n2n1,-32.1% (active)
